An excerpt weighted towards active compounds, which were near 4.1% of everything screened.
TWEAK-Fn14 inh = blocks TWEAK-Fn14 interaction in a reporter cell assay; inhibition, % at 10 µM; TWEAK-stimulated Fn14 reporter cells, luciferase luminescence, 8 h; hit rate 2% among 360,000; AID 1159606; in the data active = inhibition above about 50%
MITF TRPM1 inh = MITF TRPM1 promoter inhibition in SK-MEL-5 cells; SK-MEL-5 TRPM1 promoter luciferase, 24 h; inhibition, % at 12.5 µM; hit rate 0.83% among 330,000;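 active = mean inhibition across replicates of 60% or more, whatever share of single replicates reaches that level; inconclusive = some that reach 60%, reason not given; inactive = mean inhibition across replicates below 60%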
TROY NFkB inh = TROY signaling inhibition. inhibition, % at 10 µM. AID 1347056. Q293 LMP1-TROYcd NF-kB luciferase reporter, 4 h. hit rate 0.98% among 360,000;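 active = compounds whose plate-normalised and pattern-corrected inhibition of the luciferase reporter signal at the single screening dose is 50% or more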
Peg3 prom inh = inhibitors of Peg3 promoter. HeLa PEG-Prom luciferase reporter, luminescence, overnight. inhibition, % at 20 µM. hit rate 1.7% among 360,000;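 active = inhibition of at least 50% at 20 µM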
Shn3 3UTR inh = inhibitors of Schnurri-3 3'UTR reporter in osteoblasts | Clone20 osteoblast Shn3 3'UTR firefly luciferase, 24 h | inhibition, % at 12.5 µM | hit rate 0.52% among 360,000;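 active = mean inhibition of at least 75% with every replicate also reaching 75%; inconclusive = mean inhibition at least 75% but some replicate below; inactive = mean inhibition below 75%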;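 note: 0% = median of neutral control wells and 100% = pilot-screen positive control compound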
EBV LMP1 NFkB = inhibitors of Epstein-Barr LMP1-induced NF-kappaB reporter. LMP1-induced NF-kappaB luciferase reporter cells, luminescence. hit rate 0.69% among 350,000. inhibition, % at 12.5 µM; in the data active = inhibition above about 41%; inconclusive = no clear call, values can overlap the other calls;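 note: 0% = neutral control wells and 100% = reference inhibitor control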
The depositor's hits bear a star; ? = inconclusive; . = no result given.

SMILES	TWEAK-Fn14 inh	MITF TRPM1 inh	TROY NFkB inh	Peg3 prom inh	Shn3 3UTR inh	EBV LMP1 NFkB
O=C(/C=C/c1cccc([N+](=O)[O-])c1)c1ccc([N+](=O)[O-])o1	98*	99*	73*	100*	97*	14
O=Cc1ccc(OCC(=O)N2CCOCC2)cc1	-2	13	-8	7	-4	-2
COc1ccccc1S(=O)(=O)CC(O)COc1ccc(F)cc1Cl (stereo unspecified)	6	-9	-15	20	-4	-9
O=C(CC1SC(=O)N(Cc2cccc3ccccc23)C1=O)Nc1nccs1 (stereo unspecified)	-16	-5	11	16	-57	10
CCOc1ccccc1CNC(=O)C1CCN(c2nnc(C)c3c(C)n(-c4ccc(C)cc4)nc23)CC1	-13	96*	-28	97*	41	-1
CC(OC(=O)c1ccco1)C(=O)Nc1ncc(Cl)cc1Cl (stereo unspecified)	-1	3	-19	-6	10	0
COCCN(CC(=O)NCC1CCCO1)C(=O)CCC(=O)Nc1ccccn1 (stereo unspecified)	7	5	7	-5	-8	8
CN(C[C@H](c1ccccc1)N(C[C@H](Cc1ccccc1)N(CCc1ccccc1)N=O)N=O)N=O	14	-8	11	9	16	5
COc1cc(/C=N/NC(=O)c2nnn(-c3nonc3N)c2C(C)C)ccc1OCc1ccc(F)cc1	76*	-29	38	-148	53	-15
COc1ccc(-c2cc(=O)oc3c(C)c(OC(C)C(C)=O)ccc23)cc1 (stereo unspecified)	-16	-6	29	52*	19	10
COc1ccccc1NC(=O)Nc1ccc2c(c1)CCC2	-28	-106	-75	-304	-77	-30
CCOC(=O)c1ccc(-c2ccc(/C=N/NC(=O)CN(c3ccccc3Br)S(C)(=O)=O)o2)cc1	67*	-24	-4	-104	-6	-58
O=C(CCN1C(=O)/C(=C/c2ccccc2Cl)SC1=S)Nc1ccccc1C(=O)O	10	11	46	5	-8	-5
COc1cccc(C(O)c2nc(-c3cc(F)cc(F)c3)cs2)c1 (stereo unspecified)	-1	.	3	11	-10	.
COc1cccc2c1C(CO)N1C(C#N)C3CC(C(=O)O)C(C1C2)N3C (stereo unspecified)	102*	67*	51*	108*	-94	89*
CCC(CO)Nc1ncnc2c1cnn2-c1ccc(Cl)cc1 (stereo unspecified)	68*	-21	73*	-130	-2	-28
COc1cc(NC(=O)Cn2ncc(Cl)c(Cl)c2=O)c(C)cc1[N+](=O)[O-]	98*	103*	68*	98*	97*	81*
Nc1cccc(-c2nc3ccccc3[nH]2)c1	2	-56	-36	-205	-31	-10
COC(=O)Cc1ccc(NC(=O)c2ccc(C(C)(C)C)cc2)cc1	45	59	19	-44	73	48*
O=C(O)c1cc(N/N=C/c2ccc3c(c2)OCCO3)ccc1Cl	-13	82*	11	-25	16	45*
COc1ccc(S(=O)(=O)N2CCN(C(=O)c3ccc([N+](=O)[O-])o3)CC2)cc1	-7	22	-26	-16	12	6
COc1cc(/C=C2\SC(=O)NC2=O)ccc1OCC(=O)N1CCOCC1	-7	-3	2	-10	4	15
Cc1ccc2c(c1)C1(OCCCO1)C(=O)N2CC(=O)NN	94*	.	-10	2	-10	.
O=C1NC(=O)/C(=C/c2ccccc2OCc2ccccc2)S1	-13	2	55*	20	4	5
O=C(COC(=O)c1ccc2c(c1)OCCO2)NCCC1=CCCCC1	96*	-4	37	-33	-4	-7
SMILES	TWEAK-Fn14 inh	MITF TRPM1 inh	TROY NFkB inh	Peg3 prom inh	Shn3 3UTR inh	EBV LMP1 NFkB
CCN(c1ccccc1)S(=O)(=O)c1cc(C(=O)Nc2cccc(Cl)c2)ccc1F	68*	11	46	27	50	-8
COc1ccccc1CNS(=O)(=O)c1cc(CN2C(=O)c3cccnc3C2=O)ccc1OC	-2	1	7	13	1	5
O=[N+]([O-])c1cccc(-n2cc3ccc([N+](=O)[O-])cc3n2)c1	-22	-36	-47	-154	-38	-13
CS(=O)(=O)c1ccccc1-c1nnc(NC(=O)c2ccc(S(=O)(=O)N3CCCC3)cc2)o1	4	8	70*	12	-1	-1
Cc1ccc2oc(-c3ccc(NC(=O)c4cccnc4)cc3)nc2c1	56*	-17	13	-147	-54	-18
O=C(c1cccc(OCc2ccccc2)c1)N1CCOCC1	14	-6	-5	-30	-4	1
O=C(CSCC(=O)N1CCCCC1)Nc1nc(-c2ccc(Cl)s2)cs1	69*	-15	45	-264	-28	1
COc1ccc2oc(C(=O)Nc3ccc(S(=O)(=O)N(C)C4CCN(C)CC4)cc3)c(C)c2c1	-29	85*	-6	75*	60	-48
CC(=O)c1ccc(NC(=S)NC(C)c2ccc(Cl)cc2Cl)cc1 (stereo unspecified)	11	-21	56*	30	13	-4
O=C(COC(=O)c1ccc(F)cc1F)Nc1cc(S(=O)(=O)N2CCOCC2)ccc1Cl	-8	-1	-6	-7	4	-5
Cc1ccc(S(=O)(=O)N2c3ccccc3OCC2c2ccccc2)cc1 (stereo unspecified)	63*	7	16	34	76	2
CCCc1nc2ccccc2c(C(=O)OCC(=O)Nc2ccc(S(=O)(=O)N3CCOCC3)cc2)c1CC	37	11	78*	34	29	-16
Nc1cc2ccncc2c2ccccc12	83*	-6	57*	-5	10	56*
CCOC(=O)C(=Cc1ccc(N(C)C)cc1)C(=O)c1ccccc1	35	.	11	4	15	.
COc1cc(NC(=O)CN2C(=O)NC(c3ccccc3)(c3ccccc3)C2=O)c(C)cc1[N+](=O)[O-]	22	-3	18	23	8	-4
CCCCN(C(=O)Cc1coc2cc(C)c(C)cc12)c1c(N)n(Cc2ccccc2)c(=O)[nH]c1=O	5	-6	7	25	15	0
O=C(On1c(-c2ccccc2)nc2ccccc2c1=O)c1ccco1	20	16	-17	27	-2	19
CN1C/C(=C/c2ccncc2)C(=O)/C(=C/c2ccncc2)C1	8	8	9	6	-2	4
O=C(O)c1ccccc1C(=O)OCc1ccccc1	-5	-8	-11	-27	8	-2
C#CC[N+](C)(C)CCCCCCCCCC	23	12	9	34	43	14
COc1ccc(NS(=O)(=O)c2cccc(NC(=O)CCC(=O)c3cccs3)c2)cc1	1	9	-16	11	-12	-9
CCN(C(=O)COC(=O)/C=C/c1cccc([N+](=O)[O-])c1)c1c(N)n(Cc2ccccc2)c(=O)[nH]c1=O	-7	.	13	-10	5	0
